# Legend:
# Assay in all cases: DAPPL (digital affinity profiling via proximity ligation, sequencing); 10 mM Tris-HCl pH 7.5, 50 mM NaCl, 1 mM DTT, 4% glycerol, room temperature, 30 min; GST-TFs on glutathione beads, 16-mer random dsDNA library, 0.1% formaldehyde crosslink after washing; high values mean tight binding
# FEV = target: T1, FEV (Homo sapiens, UniProt Q99581 1-238); details: protein: recombinant; tags: N-terminal GST; dsDNA, one strand shown
# T1 sequence: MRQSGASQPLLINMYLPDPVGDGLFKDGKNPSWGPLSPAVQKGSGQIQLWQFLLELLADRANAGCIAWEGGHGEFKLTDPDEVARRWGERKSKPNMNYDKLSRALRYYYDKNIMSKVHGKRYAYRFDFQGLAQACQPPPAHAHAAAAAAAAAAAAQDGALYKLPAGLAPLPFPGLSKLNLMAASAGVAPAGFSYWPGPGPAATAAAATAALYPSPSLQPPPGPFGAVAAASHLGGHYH
# In short: (§1)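 The binding signal reported is, for every hexamer, its read frequency for a factor over its read frequency for the tag-only sample. Reads came from pools of yeast-expressed, GST-fused human transcription factors on glutathione beads, barcoded with DNA and mixed with that sample, which were incubated with 200 nmole of a random double-stranded 16-mer DNA library in Tris/NaCl/DTT/glycerol buffer at room temperature for 30 min. After washing, the pools were crosslinked with 0.1% formaldehyde, proximity-ligated with BsaI/T4 ligase for 1 h at 37 °C, PCR-amplified and sequenced on an Illumina NextSeq500.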
# ETV5 = ETV5 (Homo sapiens, UniProt P41161 1-510); details: protein: recombinant; tags: N-terminal GST; dsDNA, one strand shown
# In short: as §1
# HSF1 = HSF1 (Homo sapiens, UniProt Q00613 1-529); details: protein: recombinant; tags: N-terminal GST; chain copies: 3; dsDNA, one strand shown
# In short: as §1
# SPIC = target: T2, SPIC (Homo sapiens, UniProt Q8N5J4 1-248); details: protein: recombinant; tags: N-terminal GST; dsDNA, one strand shown
# T2 sequence: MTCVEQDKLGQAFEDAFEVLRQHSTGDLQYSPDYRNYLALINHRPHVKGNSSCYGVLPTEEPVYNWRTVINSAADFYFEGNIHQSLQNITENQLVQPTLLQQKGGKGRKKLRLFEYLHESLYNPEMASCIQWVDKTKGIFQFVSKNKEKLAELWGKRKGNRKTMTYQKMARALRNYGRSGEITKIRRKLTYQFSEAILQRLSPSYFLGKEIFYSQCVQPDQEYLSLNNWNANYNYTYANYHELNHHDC
# In short: as §1
# ELF4 = ELF4 (Homo sapiens, UniProt Q99607 1-663); details: protein: recombinant; tags: N-terminal GST; dsDNA, one strand shown
# In short: as §1
# ELK4 = target: T3, ELK4 (Homo sapiens, UniProt P28324-2 1-405); details: protein: recombinant; tags: N-terminal GST; dsDNA, one strand shown
# T3 sequence: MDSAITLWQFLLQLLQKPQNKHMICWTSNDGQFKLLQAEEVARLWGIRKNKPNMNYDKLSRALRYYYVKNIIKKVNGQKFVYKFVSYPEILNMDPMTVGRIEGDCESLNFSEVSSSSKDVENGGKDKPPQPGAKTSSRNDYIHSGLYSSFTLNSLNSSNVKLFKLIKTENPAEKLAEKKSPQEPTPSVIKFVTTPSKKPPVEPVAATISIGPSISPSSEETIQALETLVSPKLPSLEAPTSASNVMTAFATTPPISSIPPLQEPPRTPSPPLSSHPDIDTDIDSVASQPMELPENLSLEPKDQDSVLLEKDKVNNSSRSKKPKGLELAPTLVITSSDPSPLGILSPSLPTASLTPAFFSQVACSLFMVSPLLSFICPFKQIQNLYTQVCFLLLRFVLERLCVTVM
# In short: as §1
# ETV2 = target: T4, ETV2 (Homo sapiens, UniProt O00321 1-342); details: protein: recombinant; tags: N-terminal GST; dsDNA, one strand shown
# T4 sequence: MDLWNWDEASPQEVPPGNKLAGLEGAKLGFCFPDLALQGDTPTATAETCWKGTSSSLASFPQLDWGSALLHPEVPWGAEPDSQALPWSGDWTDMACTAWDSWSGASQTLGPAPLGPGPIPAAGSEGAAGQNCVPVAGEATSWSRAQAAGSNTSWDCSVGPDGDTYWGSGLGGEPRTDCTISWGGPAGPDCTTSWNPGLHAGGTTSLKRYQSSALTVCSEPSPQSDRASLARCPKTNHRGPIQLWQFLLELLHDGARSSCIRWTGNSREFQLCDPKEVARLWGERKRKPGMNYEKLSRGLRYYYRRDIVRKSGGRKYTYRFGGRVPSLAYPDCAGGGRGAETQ
# In short: as §1
# CRX = CRX (Homo sapiens, UniProt O43186 1-299); details: protein: recombinant; tags: N-terminal GST; dsDNA, one strand shown
# In short: as §1
# ETV1 = ETV1 (Homo sapiens, UniProt P50549 1-477); details: protein: recombinant; tags: N-terminal GST; dsDNA, one strand shown
# In short: as §1
# ERF = target: T5, ERF (Homo sapiens, UniProt P50548 1-548); details: protein: recombinant; tags: N-terminal GST; dsDNA, one strand shown
# T5 sequence: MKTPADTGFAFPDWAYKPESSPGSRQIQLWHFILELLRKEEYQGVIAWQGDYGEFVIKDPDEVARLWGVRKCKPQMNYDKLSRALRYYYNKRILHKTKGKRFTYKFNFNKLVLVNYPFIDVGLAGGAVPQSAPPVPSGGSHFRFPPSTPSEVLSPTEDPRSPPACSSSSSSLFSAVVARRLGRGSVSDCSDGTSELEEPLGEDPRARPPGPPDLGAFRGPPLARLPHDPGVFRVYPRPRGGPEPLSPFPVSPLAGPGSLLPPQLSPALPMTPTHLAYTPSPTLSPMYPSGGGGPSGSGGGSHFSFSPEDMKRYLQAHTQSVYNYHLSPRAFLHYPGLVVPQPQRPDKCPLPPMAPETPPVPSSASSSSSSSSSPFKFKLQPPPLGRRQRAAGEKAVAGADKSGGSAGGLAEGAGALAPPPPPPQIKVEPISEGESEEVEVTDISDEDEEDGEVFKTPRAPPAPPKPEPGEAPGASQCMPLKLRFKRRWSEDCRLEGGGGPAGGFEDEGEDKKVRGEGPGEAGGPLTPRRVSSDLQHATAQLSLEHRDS
# In short: as §1
# ETV3L = target: T6, ETV3L (Homo sapiens, UniProt Q6ZN32 1-361); details: protein: recombinant; tags: N-terminal GST; dsDNA, one strand shown
# T6 sequence: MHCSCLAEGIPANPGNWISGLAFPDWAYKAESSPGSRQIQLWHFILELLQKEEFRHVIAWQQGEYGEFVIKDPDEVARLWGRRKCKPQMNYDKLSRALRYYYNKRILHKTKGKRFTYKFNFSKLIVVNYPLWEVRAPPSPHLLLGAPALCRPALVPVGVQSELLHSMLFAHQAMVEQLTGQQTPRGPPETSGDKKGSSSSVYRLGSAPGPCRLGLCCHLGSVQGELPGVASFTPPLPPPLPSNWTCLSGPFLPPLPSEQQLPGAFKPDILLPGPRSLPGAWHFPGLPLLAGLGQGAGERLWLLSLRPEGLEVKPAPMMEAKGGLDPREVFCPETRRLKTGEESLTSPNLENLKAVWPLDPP
# In short: as §1
# ETS2 = target: T7, ETS2 (Homo sapiens, UniProt P15036 1-469); details: protein: recombinant; tags: N-terminal GST; dsDNA, one strand shown
# T7 sequence: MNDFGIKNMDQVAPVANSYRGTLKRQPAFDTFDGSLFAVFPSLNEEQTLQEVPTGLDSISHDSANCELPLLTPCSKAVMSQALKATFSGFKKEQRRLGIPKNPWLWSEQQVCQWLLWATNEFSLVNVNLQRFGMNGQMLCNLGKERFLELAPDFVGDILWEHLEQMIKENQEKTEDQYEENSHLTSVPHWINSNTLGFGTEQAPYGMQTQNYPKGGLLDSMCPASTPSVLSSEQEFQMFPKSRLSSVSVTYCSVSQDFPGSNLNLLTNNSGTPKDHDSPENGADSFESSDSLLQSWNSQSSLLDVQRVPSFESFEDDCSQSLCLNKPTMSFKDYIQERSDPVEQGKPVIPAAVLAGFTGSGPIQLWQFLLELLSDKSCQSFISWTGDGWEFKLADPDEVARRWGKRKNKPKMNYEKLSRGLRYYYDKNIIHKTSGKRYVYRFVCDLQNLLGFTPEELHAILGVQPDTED
# In short: as §1
# SPDEF = target: T8, SPDEF (Homo sapiens, UniProt O95238 1-335); details: protein: recombinant; tags: N-terminal GST; dsDNA, one strand shown
# T8 sequence: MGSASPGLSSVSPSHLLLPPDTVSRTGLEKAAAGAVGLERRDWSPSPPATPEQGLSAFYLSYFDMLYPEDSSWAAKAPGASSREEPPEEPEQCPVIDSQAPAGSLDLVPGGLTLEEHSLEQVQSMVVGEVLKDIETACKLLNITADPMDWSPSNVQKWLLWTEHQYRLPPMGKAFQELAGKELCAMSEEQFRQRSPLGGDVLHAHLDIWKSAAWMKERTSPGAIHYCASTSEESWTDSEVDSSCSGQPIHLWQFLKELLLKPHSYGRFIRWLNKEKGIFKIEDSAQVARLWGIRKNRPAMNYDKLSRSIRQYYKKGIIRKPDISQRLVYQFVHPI
# In short: as §1
# ETV7 = target: T9, ETV7 (Homo sapiens, UniProt Q9Y603 1-341); details: protein: recombinant; tags: N-terminal GST; dsDNA, one strand shown
# T9 sequence: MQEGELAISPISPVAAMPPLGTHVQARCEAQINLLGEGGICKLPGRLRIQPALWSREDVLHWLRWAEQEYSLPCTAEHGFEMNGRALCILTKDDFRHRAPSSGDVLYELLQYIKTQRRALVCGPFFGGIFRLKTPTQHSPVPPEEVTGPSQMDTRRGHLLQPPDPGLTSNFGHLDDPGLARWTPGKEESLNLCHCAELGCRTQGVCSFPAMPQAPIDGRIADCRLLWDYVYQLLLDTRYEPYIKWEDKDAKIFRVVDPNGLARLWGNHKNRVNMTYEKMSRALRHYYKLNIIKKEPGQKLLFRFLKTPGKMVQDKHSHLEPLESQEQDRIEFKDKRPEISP
# In short: as §1
# ETV3 = target: T10, ETV3 (Homo sapiens, UniProt P41162-2 1-143); details: protein: recombinant; tags: N-terminal GST; dsDNA, one strand shown
# T10 sequence: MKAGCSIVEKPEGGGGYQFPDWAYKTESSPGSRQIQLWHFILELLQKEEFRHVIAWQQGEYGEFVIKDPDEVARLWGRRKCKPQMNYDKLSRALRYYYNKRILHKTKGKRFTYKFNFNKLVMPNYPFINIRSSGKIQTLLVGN
# In short: as §1
# ETV6 = ETV6 (Homo sapiens, UniProt P41212 1-452); details: protein: recombinant; tags: N-terminal GST; dsDNA, one strand shown
# In short: as §1
# Sequence of CRX (O43186 whole entry): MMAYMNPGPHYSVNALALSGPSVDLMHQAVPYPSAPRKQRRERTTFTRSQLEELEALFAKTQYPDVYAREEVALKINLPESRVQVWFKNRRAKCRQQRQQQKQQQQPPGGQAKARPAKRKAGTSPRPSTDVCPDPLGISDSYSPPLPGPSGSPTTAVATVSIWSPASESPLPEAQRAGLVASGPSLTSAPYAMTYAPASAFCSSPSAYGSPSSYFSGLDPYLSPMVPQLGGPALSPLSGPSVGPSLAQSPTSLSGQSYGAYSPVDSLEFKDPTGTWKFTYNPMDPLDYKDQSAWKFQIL
# Sequence of ETV1 (P50549 whole entry): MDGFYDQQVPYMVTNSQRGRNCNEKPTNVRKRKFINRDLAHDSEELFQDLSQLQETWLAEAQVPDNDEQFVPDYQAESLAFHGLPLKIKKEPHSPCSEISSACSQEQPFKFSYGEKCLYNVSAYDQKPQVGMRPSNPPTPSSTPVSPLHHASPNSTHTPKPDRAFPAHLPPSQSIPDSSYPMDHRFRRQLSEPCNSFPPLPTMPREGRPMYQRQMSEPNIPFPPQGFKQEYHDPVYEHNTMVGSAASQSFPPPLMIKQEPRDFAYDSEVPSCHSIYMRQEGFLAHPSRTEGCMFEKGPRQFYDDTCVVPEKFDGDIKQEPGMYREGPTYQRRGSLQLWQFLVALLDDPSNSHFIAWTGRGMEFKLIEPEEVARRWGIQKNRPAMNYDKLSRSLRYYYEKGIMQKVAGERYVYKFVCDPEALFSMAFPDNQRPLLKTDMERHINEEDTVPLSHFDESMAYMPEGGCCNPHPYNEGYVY
# Sequence of HSF1 (Q00613 whole entry): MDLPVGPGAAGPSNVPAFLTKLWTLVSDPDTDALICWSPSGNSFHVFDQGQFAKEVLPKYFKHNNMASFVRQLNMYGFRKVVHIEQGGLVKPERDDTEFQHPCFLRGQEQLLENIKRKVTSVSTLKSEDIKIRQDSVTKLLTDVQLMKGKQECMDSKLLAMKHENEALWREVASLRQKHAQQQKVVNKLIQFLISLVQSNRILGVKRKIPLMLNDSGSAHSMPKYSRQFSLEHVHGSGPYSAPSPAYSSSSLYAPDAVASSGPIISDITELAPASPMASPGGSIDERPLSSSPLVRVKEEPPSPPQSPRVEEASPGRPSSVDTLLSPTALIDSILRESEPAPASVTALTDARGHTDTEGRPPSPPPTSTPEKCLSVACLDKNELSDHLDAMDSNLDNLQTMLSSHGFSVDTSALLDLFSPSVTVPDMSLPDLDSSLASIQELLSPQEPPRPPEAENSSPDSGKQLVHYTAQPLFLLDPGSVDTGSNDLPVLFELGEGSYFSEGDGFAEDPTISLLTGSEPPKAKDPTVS
# Sequence of ETV5 (P41161 whole entry): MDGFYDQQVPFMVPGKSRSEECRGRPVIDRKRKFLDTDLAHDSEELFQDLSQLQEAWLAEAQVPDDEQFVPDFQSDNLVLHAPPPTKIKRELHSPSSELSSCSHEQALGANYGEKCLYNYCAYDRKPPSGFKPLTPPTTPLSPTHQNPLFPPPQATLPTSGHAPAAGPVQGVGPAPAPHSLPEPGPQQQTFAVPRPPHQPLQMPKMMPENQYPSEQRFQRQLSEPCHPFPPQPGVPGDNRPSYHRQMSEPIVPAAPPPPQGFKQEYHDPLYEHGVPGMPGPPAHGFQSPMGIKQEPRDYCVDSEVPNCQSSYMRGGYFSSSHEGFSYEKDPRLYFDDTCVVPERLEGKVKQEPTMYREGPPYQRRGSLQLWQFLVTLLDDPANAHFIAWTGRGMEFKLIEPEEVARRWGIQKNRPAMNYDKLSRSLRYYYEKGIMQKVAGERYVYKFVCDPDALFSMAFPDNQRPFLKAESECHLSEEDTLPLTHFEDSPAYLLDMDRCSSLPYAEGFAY
# Sequence of ELF4 (Q99607 whole entry): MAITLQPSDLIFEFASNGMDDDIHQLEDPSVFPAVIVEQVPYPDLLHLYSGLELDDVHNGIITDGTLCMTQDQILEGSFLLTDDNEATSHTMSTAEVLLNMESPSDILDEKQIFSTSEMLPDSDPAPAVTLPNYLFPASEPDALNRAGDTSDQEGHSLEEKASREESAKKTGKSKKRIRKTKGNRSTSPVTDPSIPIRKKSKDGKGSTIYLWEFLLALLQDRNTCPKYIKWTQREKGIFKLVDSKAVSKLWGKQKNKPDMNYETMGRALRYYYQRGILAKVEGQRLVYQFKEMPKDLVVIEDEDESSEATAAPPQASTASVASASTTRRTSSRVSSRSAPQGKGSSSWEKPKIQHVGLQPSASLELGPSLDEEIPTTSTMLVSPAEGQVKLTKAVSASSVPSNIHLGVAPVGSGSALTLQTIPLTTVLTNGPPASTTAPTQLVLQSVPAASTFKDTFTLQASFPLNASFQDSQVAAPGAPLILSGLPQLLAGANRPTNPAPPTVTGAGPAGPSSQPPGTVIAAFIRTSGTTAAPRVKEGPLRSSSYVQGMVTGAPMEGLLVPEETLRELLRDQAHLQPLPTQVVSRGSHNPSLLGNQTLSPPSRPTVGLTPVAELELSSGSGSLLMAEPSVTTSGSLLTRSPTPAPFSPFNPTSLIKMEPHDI
# Sequence of ETV6 (P41212 whole entry): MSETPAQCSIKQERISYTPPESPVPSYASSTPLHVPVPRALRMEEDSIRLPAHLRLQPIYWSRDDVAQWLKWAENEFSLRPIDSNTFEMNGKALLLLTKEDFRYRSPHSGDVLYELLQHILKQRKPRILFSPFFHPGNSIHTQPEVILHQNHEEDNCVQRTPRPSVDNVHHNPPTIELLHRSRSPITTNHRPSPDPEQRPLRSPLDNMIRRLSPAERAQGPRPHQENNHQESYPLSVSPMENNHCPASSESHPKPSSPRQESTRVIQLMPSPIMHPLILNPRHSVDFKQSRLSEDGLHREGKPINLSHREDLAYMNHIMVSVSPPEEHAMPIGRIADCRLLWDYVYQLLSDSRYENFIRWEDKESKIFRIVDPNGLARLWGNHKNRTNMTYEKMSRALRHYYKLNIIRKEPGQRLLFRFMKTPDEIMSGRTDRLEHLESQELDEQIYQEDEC
sequence,measurement,setting,value
TCGATA,binding signal,FEV,"1.05 fold enrichment (6-mer frequency, TF over GST control)"
same,binding signal,ETV5,"1.07 fold enrichment (6-mer frequency, TF over GST control)"
same,binding signal,HSF1,"1.35 fold enrichment (6-mer frequency, TF over GST control)"
same,binding signal,SPIC,"1.28 fold enrichment (6-mer frequency, TF over GST control)"
same,binding signal,ELF4,"1.15 fold enrichment (6-mer frequency, TF over GST control)"
same,binding signal,ELK4,"1.16 fold enrichment (6-mer frequency, TF over GST control)"
same,binding signal,ETV2,"1.16 fold enrichment (6-mer frequency, TF over GST control)"
same,binding signal,CRX,"1.24 fold enrichment (6-mer frequency, TF over GST control)"
same,binding signal,ETV1,"1.03 fold enrichment (6-mer frequency, TF over GST control)"
same,binding signal,ERF,"1.24 fold enrichment (6-mer frequency, TF over GST control)"
same,binding signal,ETV3L,"1.13 fold enrichment (6-mer frequency, TF over GST control)"
same,binding signal,ETS2,"1.06 fold enrichment (6-mer frequency, TF over GST control)"
same,binding signal,SPDEF,"1.07 fold enrichment (6-mer frequency, TF over GST control)"
same,binding signal,ETV7,"1.07 fold enrichment (6-mer frequency, TF over GST control)"
same,binding signal,ETV3,"1.11 fold enrichment (6-mer frequency, TF over GST control)"
same,binding signal,ETV6,"1.01 fold enrichment (6-mer frequency, TF over GST control)"

# — article PMC7862700, “An all-to-all approach to the identification of sequence-specific readers for epigenetic DNA modifications on cytosine”
